A selection: hits, their analogues and other compounds. The true share with any hit is near 3.8%.
TrxR1 substrate: rat thioredoxin reductase 1 substrate activity; purified TrxR1 substrate turnover, NADPH consumption readout; Potency, µM (doses to about 114 µM); 390,000 compounds, 0.01% hits; AID 588456; further: nearly all actives have a fitted effect of over 50% in size
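Rat TrxR1, dispensed at 90 nM, was prereduced with 400 uM NADPH (final) for 5 min at ~22 deg C, then incubated with compound 15 min before 400 uM selenite. A first-read NADPH fluorescence drop versus no-compound background flagged substrates.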
rTrxR1 inhibitor: rat TrxR1 inhibition; 390,000 compounds, 1% hits; recombinant rTrxR1, NADPH fluorescence consumption, selenite substrate; Potency, µM (highest dose often 114 µM), usual class: inhibitors; AID 588453; O89049; further: nearly all actives have a fitted effect of over 65% in size
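Rat TrxR1 (90 nM in the dispensed reagent) was pre-reduced with 400 uM NADPH for 5 min at room temperature, then incubated with compound for 15 min. After 400 uM selenite was added, NADPH fluorescence (Ex 340/Em 450 nm) was followed for 8 min.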
Sfp inh: Sfp phosphopantetheinyl transferase inhibition | Q9F4F7 | Biochemical Sfp PPTase activity, qHTS | Potency, µM, usual class: inhibitors | 310,000 compounds, 3.5% hits;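 further: the enzyme is Sfp with the accession as filed and its product quenches rhodamine fluorescence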
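Fluorescence-quenching assay: 15 nM Sfp-PPTase preincubated 15 min at room temperature with compound, then 5 uM rhodamine-CoA and 12.5 uM BHQ-2-labelled YbbR peptide added. Fluorescence (ex 525/em 598 nm) read at start and after 30 min; difference gives rate.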
KAT2A inh: GCN5L2 (KAT2A) acetyltransferase inhibition. Q92830. GCN5L2 HAT assay, ThioGlo1 CoA-SH fluorescence. Potency, µM (top dose mostly 58.9 µM), usual class: inhibitors. 390,000 compounds, 0.21% hits
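Preincubate 20nM GCN5L2 with compound 15 min, RT → add 50uM ThioGlo1 + 75uM H3(1-25) + 70uM acetyl-CoA → read fluorescence 0 and 20 min. Primary qHTS; fluorescent artifacts likely.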
VDR inhibitor: blocks the human vitamin D receptor; P11473; VDR-SRC2-3 peptide fluorescence polarization, 2 h; Potency, µM, most hits filed as inhibitors; 400,000 compounds, 0.93% hits; AID 504847
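After 23 nl compound addition and a short centrifugation, plates sat for 2 hours at ambient temperature; polarization of fluorescence then indicated loss of VDR binding to peptide SRC2-3.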
GLS inhibitor: glutaminase GLS (human) inhibition; GLS enzymatic activity, qHTS titration; Potency, µM (titrated, usually from 45.5 µM), most hits filed as inhibitors; 410,000 compounds, 0.21% hits; AID 624170
Target sequence (O94925 whole entry, looked up): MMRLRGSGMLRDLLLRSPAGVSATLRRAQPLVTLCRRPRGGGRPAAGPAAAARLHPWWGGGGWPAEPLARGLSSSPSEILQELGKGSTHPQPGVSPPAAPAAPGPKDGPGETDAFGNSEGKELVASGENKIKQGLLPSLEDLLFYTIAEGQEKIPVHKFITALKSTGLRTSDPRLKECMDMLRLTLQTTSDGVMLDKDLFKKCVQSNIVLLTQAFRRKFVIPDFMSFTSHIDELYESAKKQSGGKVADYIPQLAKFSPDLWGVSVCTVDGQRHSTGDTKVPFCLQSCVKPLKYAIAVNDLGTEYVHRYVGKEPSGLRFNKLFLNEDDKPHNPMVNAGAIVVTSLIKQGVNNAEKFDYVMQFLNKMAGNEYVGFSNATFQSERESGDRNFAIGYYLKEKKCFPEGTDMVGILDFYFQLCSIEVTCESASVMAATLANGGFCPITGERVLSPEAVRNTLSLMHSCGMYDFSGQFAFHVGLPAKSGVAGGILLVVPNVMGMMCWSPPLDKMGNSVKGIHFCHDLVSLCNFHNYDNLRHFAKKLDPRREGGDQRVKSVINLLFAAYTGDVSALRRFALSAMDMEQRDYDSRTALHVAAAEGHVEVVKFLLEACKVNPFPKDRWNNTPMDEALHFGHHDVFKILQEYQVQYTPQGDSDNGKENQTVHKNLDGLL
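Enzyme dispensed in phosphate buffer (45 mM, pH 8.2, 0.02% Tween-20), compounds pinned in, then 1 mM L-glutamine solution and the glutamate oxidase–HRP–Amplex Red mix added; fluorescence read immediately and again after 30 min at room temperature.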
Hits are given with their value; – = inactive; ? = inconclusive; · = no result given; [ ] = dose if it differs, or a comment. The call rests on the fitted dose curve; in most records, active means well fitted curve in the direction sought with a large enough effect; inconclusive means small, poorly fitted or top-dose-only effect, or another doubt; inactive means no such curve, though single readings can be large; an effect the other way counts as inactive or inconclusive.

SMILES	TrxR1 substrate	rTrxR1 inhibitor	Sfp inh	KAT2A inh	VDR inhibitor	GLS inhibitor
Cc1cccc(N(Cc2cc3ccc(C)cc3[nH]c2=O)C(=O)c2ccco2)c1	–	35.5µM	22.4µM	–	?	–
Cc1cccc(CS(=O)(=O)CC2Nc3ccc(C(=O)NCc4ccccc4)cc3NC2=O)c1 (stereo not drawn)	–	–	·	–	–	10µM
CCOC(=O)c1c(-c2ccc(F)cc2)csc1NC(=O)C1CCCO1 (stereo not drawn)	–	–	22.4µM	–	?	–
Oc1ccc(CN2CCN(Cc3ccccc3)CC2)c2cccnc12	–	14.1µM	–	–	–	–
Cc1ccc(-c2csc(NC(=O)c3ccc(-c4ccccc4)cc3)n2)o1	–	?	22µM	–	–	–
O=C(NNc1ccccc1)Nc1cc(Cl)ccc1Cl	–	–	·	·	39.8µM	–
COc1ccccc1-n1c(-c2ccccc2)c[nH]c1=S	–	–	10µM	–	–	–
S=c1[nH]cc(-c2ccccc2)n1-c1cccc(Cl)c1	–	–	–	–	–	?
CCOC(=O)Cc1csc(NC(=O)CSc2nc3sc(C(=O)O)c(C)c3c(=O)[nH]2)n1	–	–	–	–	–	–
COc1ccc(NC(=O)CSc2nnc(C3CC3)n2C)cc1	–	–	–	–	28.2µM	?
CN(C)S(=O)(=O)c1ccc(Cl)c(NC(=O)CN2CCCCCC2)c1	–	–	–	–	–	–
Cc1nn(-c2ccccc2)c(C)c1/C=N/n1cnnc1	–	–	–	–	–	–
CCOc1ccccc1OCC(=O)Nc1ccc(S(=O)(=O)N(C)C)cc1	–	–	–	–	–	–
CN1CCN(C2=Cc3ccccc3Sc3cc(F)c(F)cc32)CC1	–	–	79µM	–	–	–
CCNc1ncc2nc(-c3ccc(Cl)cc3)c(=O)n(C[C@H]3CCCO3)c2n1	·	·	–	–	–	·
COc1ccc(/C=N/n2c(-c3n[nH]c4c3CCC4)n[nH]c2=S)cc1	–	–	–	–	–	?
N#Cc1ccc(N2CCc3ccccc3C2)c([N+](=O)[O-])c1	–	–	44.7µM	–	–	–
COc1cccc(/C=C/C(=O)OCC(=O)Nc2ccc(S(=O)(=O)N3CCCC3)cc2)c1	–	–	79µM	–	–	–
CC1(C)CC(=O)C(C=NCCN2CCN(C(=S)NC3CCCCC3)CC2)=C(O)C1	–	–	79µM	–	–	–
O=C1/C(=C\c2ccc(Cl)c(Cl)c2)CN(C(=O)CCN2CCOCC2)C/C1=C/c1ccc(Cl)c(Cl)c1	–	1.4µM	·	·	3.2µM	–
Cc1nn(Cc2ccc(F)cc2)c(C)c1NC(=O)c1cc(-c2ccco2)on1	–	–	–	–	–	–
O=C(CN1C(=O)/C(=C/c2ccccc2F)SC1=S)NC1C=CS(=O)(=O)C1 (stereo not drawn)	–	–	22µM	–	–	–
CC1=C(C(N)=O)C(c2ccccc2Br)n2ncnc2N1 (stereo not drawn)	–	–	·	–	–	–
Cc1nnc(SCc2cc(=O)n3cccc(C)c3n2)s1	–	–	·	–	–	–
O=S(=O)(Nc1nc2ccccc2nc1Cl)c1ccc(Br)cc1	–	–	71µM	–	–	–
SMILES	TrxR1 substrate	rTrxR1 inhibitor	Sfp inh	KAT2A inh	VDR inhibitor	GLS inhibitor
NC1(C(=O)O)CCc2cc(P(=O)(O)O)ccc21 (stereo not drawn)	·	·	56µM	–	–	·
O=C(Nc1nnc(COc2ccc(Cl)cc2)s1)C1CCCO1 (stereo not drawn)	–[11.4 µM]	–	13µM	–	–	–
N[C@@]1(C(=O)O)CN[C@@H](C(=O)O)C1	·	·	22.4µM	–	–	·
CC(NCc1ccccc1Cl)C(=O)Nc1ccc(S(=O)(=O)N2CCCC2)cc1 (stereo not drawn)	–	–	56.2µM	–	–	–
CCOc1ccc(OCC)c(NC(=O)CN2CCN(c3cccc(C)c3)CC2)c1	–	–	25µM	–	–	–
Cc1cccc(N=C2NN=C(c3ccc4c(c3)OCCO4)CS2)c1	–	–	–	–	–	–
Cc1ccc(CNC(=S)Nc2cc(C(=O)O)ccc2C)cc1	–	–	–	–	–	–
COc1cc2c(NC3CCN(C)CC3)nc(N3CCCN(C)CC3)nc2cc1OCCCN1CCCC1	–	50µM	·	·	·	·
O=c1c2ccccc2nc(-c2cccs2)n1-c1cccc2ccccc12	–	–	–	–	–	–
COc1ccc(NC(=S)c2ccncc2)cc1	?	?	–	–	–	–
CCSC1=N/C(=C\c2ccc(-c3ccccc3[N+](=O)[O-])o2)C(=O)S1	–	–	?	–	–	–
CC1=CC(=O)c2c(O)ccc(O)c2C1=O	·	·	25.1µM	12.6µM	·	·
CC(C)(C)c1ccc(OCCC(=O)NNC(=O)c2ccccc2)cc1	–	–	·	–	–	–
CCOC(=O)Cc1c(C)nc2c(-c3ccc(Cl)cc3)cnn2c1C	–	–	–	–	–	–
CCCc1nnc(NC(=O)CS(=O)(=O)c2ccccc2)s1	–	–	–	–	–	–
Cc1cc(C)cc(-n2c(SCC(=O)N3CCOCC3)nc3c([nH]c4ccccc43)c2=O)c1	–	–	·	–	–	–
Cc1ccccc1Cn1cnc2c(nnn2Cc2ccc(F)cc2)c1=O	–	–	–	–	89.1µM	–
CCOC(=O)c1[nH]c2ccc(C)cc2c1N	–	–	18µM	–	–	–
N#Cc1cc([N+](=O)[O-])ccc1NC(=O)CSc1n[nH]c(=O)n1C1CC1	–	–	·	–	–	–
CCOC(=O)C1(CCOc2ccccc2)CCN(Cc2ccncc2)CC1	–	–	45µM	–	–	–
COCC(=O)N1CCC2(CCCN(c3cccc(-c4ccccc4)c3)C2)CC1	·	·	–	–	50µM	·
NC(=O)c1ccc(CSc2nc3ccccc3s2)cc1	–	–	–	–	–	–
CC1CCc2c(sc(NC(=O)Cn3nc(C(F)(F)F)c4c3CCCCC4)c2C#N)C1 (stereo not drawn)	–	–	50µM	?	–	–
C/C=C\C=C\C(=O)N1CC2(CC(c3cccc(NC(=O)COc4ccc(Cl)cc4)c3)=NO2)C[C@H]1C(N)=O (stereo partly drawn)	–	25.1µM	28.2µM	–	89.1µM	–
CC1Cc2ccccc2N1C(=O)COC(=O)/C=C/c1cccc(F)c1 (stereo not drawn)	–	–	·	–	–	–
CCOc1ccccc1NC(=O)C(c1ccccc1)N1CCN(CC(=O)N2CCOCC2)CC1 (stereo not drawn)	–	–	·	–	–	–
